TR-FRET SRC-2 ct: TR-FRET signal artefacts, primary screen, artefact control for PPARgamma SRC-2 agonist project, biochemical; TR-FRET artefact counter-screen; stronger effect = higher value; actives 0.4% (n = 200,000); TR-FRET ratio at 8 µM
SRC3 TRFRET art: TR-FRET detection interference compounds, artefact control for PPARgamma SRC-3 recruitment agonists, biochemical, TR-FRET ratio; TR-FRET artefact counter-screen, PPARgamma/SRC-3 format; stronger effect = higher value; TR-FRET ratio at 8 µM; actives 0.39% (n = 99,000); AID 1048, 2008
PPARg SRC-1 ag: PPARgamma agonists recruiting SRC-1 coactivator, primary screen, biochemical; Peroxisome proliferator-activated receptor gamma (Homo sapiens), P37231; actives 0.41% (n = 200,000); PPARgamma-SRC-1 coactivator recruitment biochemical assay; activation, % at 8 µM; AID 631, 2007; in the data active means activation above about 19%
SRC1 TRFRET art: TR-FRET detection interference compounds, primary screen, artefact control for PPARgamma SRC-1 recruitment agonists, biochemical, TR-FRET emission ratio | TR-FRET detection artefact counter-screen; stronger effect = higher value | TR-FRET ratio at 8 µM | actives 0.34% (n = 99,000) | AID 1051, 2008; in the data active means TR-FRET ratio above about 2300
PPARg SRC-3 ag: PPARgamma agonists recruiting SRC-3 coactivator, primary screen, biochemical; actives 0.26% (n = 200,000); Peroxisome proliferator-activated receptor gamma (Homo sapiens), P37231; biochemical PPARgamma/SRC-3 coactivator recruitment assay; activation, % at 8 µM; in the data active means activation above about 23%
PPARg SRC-2 ag: agonists of PPARg-SRC-2 recruitment, primary screen, biochemical, HTS; PPARgamma LBD-SRC-2 recruitment; activation, % at 8 µM; actives 0.34% (n = 200,000); AID 1032, 2008; in the data active means activation above about 22%
PPARg SRC2 ag: agonists of PPARgamma SRC-2 coactivator recruitment, confirmation, biochemical, HTS. shares compounds with PPARg SRC-3 ag. biochemical SRC-2 recruitment by PPARgamma. activation, % at 8 µM. actives 52% (n = 790). AID 1297, 2008; in the data active means activation above about 22%
PPARg SRC1 conf: PPARgamma agonists recruiting SRC-1 coactivator, confirmation, biochemical; shares compounds with PPARg SRC-3 ag; PPARgamma–SRC-1 coactivator recruitment biochemical assay; activation, % at 8 µM; actives 43% (n = 790); AID 1300, 2008; in the data active means activation above about 20%
PPARg SRC3 conf: PPARgamma-driven SRC-3 coactivator recruitment agonists, confirmation, biochemical; biochemical PPARgamma-SRC-3 coactivator recruitment, agonist mode; activation, % at 8 µM; actives 29% (n = 790); shares compounds with PPARg SRC-3 ag; in the data active means activation above about 24%
Hits are given with their value; – = inactive; · = no result given. A selection: hits, their analogues and other compounds. The true share with any hit is near 0.84%. Unless noted, no stated cut-off is given here; in the data, active means TR-FRET ratio above about 2000; inactive means the rest.

SMILES	TR-FRET SRC-2 ct	SRC3 TRFRET art	PPARg SRC-1 ag	SRC1 TRFRET art	PPARg SRC-3 ag	PPARg SRC-2 ag	PPARg SRC2 ag	PPARg SRC1 conf	PPARg SRC3 conf
c1ccc2[nH]c(CSc3ncnc4c3oc3ccccc34)nc2c1	2940	·	44	·	72	71	44	30	29
CCCCC(CC)CNC(=O)Cn1c(=S)[nH]c2ncccc2c1=O (stereo unspecified)	–	–	–	–	–	–	·	·	·
CNC(=S)N1N=C(c2ccc(C)cc2)CC1c1ccc(Cl)cc1 (stereo unspecified)	2072	·	–	·	–	23	–	–	–
COc1ccc(-c2nc(-c3cccs3)c(-c3cccs3)[nH]2)cc1OC	2267	·	23	·	30	28	35	31	26
Cn1c(C(=O)NCCCN2CCOCC2)cc2c(=O)n(C)c3ccccc3c21	–	·	–	·	–	–	·	·	·
Cc1ccc(S(=O)(=O)N(C)C)cc1NC(=O)COC(=O)c1ccc(Cl)cc1	–	–	–	–	–	–	·	·	·
COc1ccc(C(=O)NCc2ccc3c(c2)cc(C)n3C)cc1OC	–	–	–	–	–	–	·	·	·
O=C(CSc1nc2scc(-c3ccco3)c2c(=O)n1-c1ccccc1)N1CCOCC1	2021	·	23	·	37	35	26	21	–
CC(C)Sc1nc2sc3c(c2c2nnc(SCC(=O)NCc4ccco4)n12)CCCC3	–	·	19	·	–	–	–	–	–
Cc1csc(C(C)N(C)C(=O)CCc2nnc(CCc3ccccc3)o2)n1 (stereo unspecified)	–	–	–	–	–	–	·	·	·
Cc1onc(-c2ccccc2Cl)c1C(=O)Nc1nnc(-c2ccc(Br)cc2)s1	2175	·	29	·	–	28	32	–	–
O=C(Oc1ccc(Cl)c2cccnc12)N1CCCCC1	–	–	–	–	–	–	·	·	·
S=C(c1ccc(-c2cccc(Cl)c2)o1)N1CCOCC1	–	–	–	–	–	–	·	·	·
O=C(c1cc2c(s1)-c1ccccc1OC2)N1CCN(c2ccccn2)CC1	2008	·	30	·	30	22	34	30	–
Cn1c(=O)cc(SCC(=O)N2CCN(c3ccccc3)CC2)c2ccccc21	2466	·	34	·	40	47	40	28	29
CCOC(=O)CSc1c(-c2cccs2)[nH]c2ccccc12	–	–	–	–	–	25	32	23	–
O=C(NC(Cc1c[nH]c2ccccc12)C(=O)O)c1ccc(Br)cc1 (stereo unspecified)	–	–	–	–	–	–	·	·	·
CCOC(=O)c1oc2ccc(S(=O)(=O)N3CCC(C)CC3)cc2c1C	–	·	46	·	–	–	·	·	·
N#CCC(=N)N1CCN(c2ccc(F)cc2)CC1	–	–	–	–	–	–	·	·	·
O=C(CSc1ccccc1)Nc1ccc(C(=O)Nc2ccc(O)cc2)cc1	–	–	26	–	–	37	30	22	–
CC(=O)c1nc(N2C(=O)CC(Cc3cccc(C)c3)C2=O)sc1C (stereo unspecified)	–	·	20	·	–	–	–	–	–
CCCCNC(=O)CSc1nc(CCC)nc2ccccc12	–	–	31	–	31	–	–	24	–
Cc1ccc(NN2C(=O)C=C(c3ccc(Cl)cc3)C2=O)cc1	–	·	–	·	–	–	·	·	·
CCOc1ccc(NC(=O)C(Cc2ccccc2)N2C(=O)c3cccc4cccc(c34)C2=O)cc1 (stereo unspecified)	–	–	–	–	–	–	·	·	·
COc1ccc(-c2csc3nc(C)nc(N4CCN(c5ccc(C(C)=O)cc5)CC4)c23)cc1OC	–	2053	–	–	–	–	·	·	·
SMILES	TR-FRET SRC-2 ct	SRC3 TRFRET art	PPARg SRC-1 ag	SRC1 TRFRET art	PPARg SRC-3 ag	PPARg SRC-2 ag	PPARg SRC2 ag	PPARg SRC1 conf	PPARg SRC3 conf
CCn1c(=O)cc(SCC(=O)Nc2ccc3c(c2)OCCO3)c2ccccc21	3434	·	68.6	·	92.3	84.9	65.0	45.7	43.4
Cc1ccc(-c2cc(C(=O)OCn3nnc4ccccc4c3=O)c3ccccc3n2)cc1	–	–	–	–	–	–	·	·	·
Cc1cccc(N2CCN(C(=O)c3ccncc3)CC2C)c1 (stereo unspecified)	–	·	–	·	–	–	·	·	·
CC1(C)Cc2ccccc2-c2nnc(SCC(=O)N3CCc4ccccc43)n21	–	·	24	·	–	–	–	–	–
N#Cc1c(SCC(=O)O)nc(-c2ccccc2)c2c1CCCC2	–	·	–	·	30.2	–	–	–	–
C=CCn1c(C(C)NC(=O)c2cccc(C)c2)n[nH]c1=S (stereo unspecified)	–	–	–	–	–	–	·	·	·
CCn1c(=O)c(=O)[nH]c2cc(C(=O)NC3CC3)ccc21	–	–	–	–	–	–	·	·	·
NC(=O)N/N=C/c1cc(Br)ccc1OC(=O)c1ccccc1	–	–	–	–	–	–	·	·	·
Cc1ccc(CSc2nc3ncccc3[nH]2)cc1	–	·	–	·	–	25	–	–	–
CCn1c(SCc2ccc(F)cc2)nnc1-c1nn(-c2ccccc2)ccc1=O	–	·	–	·	–	–	·	·	·
CCOC(=O)N1CCN(C(=O)c2cc3c(s2)-c2ccccc2OC3)CC1	–	·	20	·	38	–	–	–	–
O=Nc1c(O)[nH]c2ccc(F)cc12	–	–	–	–	–	–	·	·	·
CC(=O)Nc1ccc(NC(=O)/C=C/c2ccccc2)cc1	–	–	–	–	–	–	·	·	·
COc1cc(OC)cc(C(=O)N=c2sc3ccccc3n2C)c1	–	–	–	–	–	–	·	·	·
NNc1cc([N+](=O)[O-])cc2c1C(=O)N(Cc1ccccc1)S2=O (stereo unspecified)	–	–	–	–	–	–	·	·	·
COc1ccc(-c2cc(-c3ccccc3)nc3ncnn23)cc1	–	–	–	–	–	–	·	·	·
CCCN(CCC)CCNC(=S)Nc1ccc2nc3n(c(=O)c2c1)CCCCC3	–	–	–	–	–	–	·	·	·
Clc1ccc(CO/N=C2\CCCc3nonc32)c(Cl)c1	–	–	–	–	–	–	·	·	·
CCn1c(=O)cc(SCC(=O)N2CCN(c3ccccc3F)CC2)c2ccccc21	2381	·	30	·	34	42	36	23	24
